From PubChem BioAssay
Only a sample is shown.
aSyn 5UTR act – Activators via SNCA 5'UTR binding, MLPCN | activity score, % (tested at 7.5 µM), hits read low | AID 1814, 2009 | 300,000 tested, 7.1% active | alpha-synuclein 5'UTR reporter, activators screen; in the data active means activity score below about -60%
An asterisk follows results filed as active.

SMILES	aSyn 5UTR act
COc1ccc(CNC(=O)NC2CCCCC2)cc1	-80*
Cc1ccc(Cn2ccc(=O)c(OCc3ccccc3)c2C)cc1	-110*
O=C(O)COc1ccc(/C=C/C(=O)c2ccc(C3CCCCC3)cc2)cc1	-115*
O=C(C[n+]1cc(-c2ccc(F)cc2)n2c1CCC2)Nc1nc(-c2ccccc2)cs1	-89*
COc1ccc(C(=O)NC(=S)Nc2nc(C)cc(C)n2)cc1Br	-77*
COc1cccc(C(=O)Nc2ccccc2F)c1	-73*
COc1ccc(OC)c(NC(=O)c2cc(-c3c(C)cc(C)cc3O)n[nH]2)c1	-112*
CCc1ccc(Nc2n[n+](-c3ccccc3)c(-c3ccc(OCc4ccccc4)cc3)s2)cc1	-62*
CCOC(=O)c1[nH]c2c(c1C)C(=O)CC(c1ccc(F)cc1)C2 (configuration not stated)	59
Cc1c(Cl)cccc1NC(CC(=O)c1ccccc1)C(=O)O (configuration not stated)	-102*
CC(=O)c1cccc(NC(=O)N2CCCc3ccccc32)c1	-131*
O=C(Nc1ccc(F)cc1)Oc1ccc[nH]c1=O	-82*
O=C(NCCc1ccccc1)/C(=N\O)c1ccccc1	-107*
O=C(c1ccccc1)c1nn(-c2ccc(Cl)cc2)c(=O)cc1C(F)(F)F	-219*
CC(C)N1CCc2c(sc(NC(=O)c3ccc(S(=O)(=O)N4CCc5ccccc54)cc3)c2C(N)=O)C1	-103*
CCCn1c(N)c(Sc2ccc(C)cc2)c(=O)n(CCC)c1=O	-79*
COc1ccc(NC(=O)Nc2ccc(F)cc2)cn1	-65*
CN(C)c1ccc(N=Nc2cccc(F)c2)cc1	-106*
COc1cccc(-c2nc(-c3ccccn3)no2)c1OC	-219*
COc1cccc(NC(=S)Nc2cccnc2)c1	-93*
O=C(COc1cc(Cl)c(Cl)cc1Cl)Nc1cccc(O)c1	-90*
CSc1ccccc1OCc1cc(C(=O)NCc2cccc(C)n2)no1	-112*
COc1cc2c(cc1NC(=O)c1ccccc1F)CCCC2	-270*
COc1ccc(O)c(/C=N/NC(=O)c2c(C)nnn2-c2nonc2N)c1	64
CCn1c(O)c(/C=C2\C=NN=C2c2ccccc2)sc1=S	67
SMILES	aSyn 5UTR act
Cc1cnc(NC(=O)c2ccco2)s1	-94*
COC(=O)Cc1c(C)c2ccc(OC(C)C)cc2oc1=O	-156*
N#C/C(=C(/O)CN1CCCCC1)c1nc(-c2ccc(Cl)cc2)cs1	-110*
Cc1ccc(-n2ncc3ccccc3c2=O)cc1Cl	-143*
CCOc1ccc(C(=O)Cn2cnc3ccccc3c2=O)cc1	-94*
O=C(Cn1ncc(N2CCOCC2)c(Br)c1=O)c1ccc(Cl)cc1	-111*
CN(Cc1nc(-c2cccs2)no1)CC(O)c1ccccc1 (configuration not stated)	-62*
Cc1ccsc1/C=N/Nc1nc(Cl)c(Cl)cc1Cl	-162*
COc1cccc(-c2nnc(SCc3ccc(C#N)cc3)n2Cc2ccco2)c1	43
COc1ccc2[nH]c(C(=O)Nc3ccc(C)c(F)c3)cc2c1	-115*
Oc1ccccc1C=Nc1ccccc1-c1nc2ccccc2[nH]1	-123*
O=C(CSc1ncnc2ccccc12)c1ccc2c(c1)OCCO2	-346*
COc1cc(OC)cc(C(=O)NC(=S)NNC(=O)c2cnccn2)c1	73
Cc1cc(C(=O)COC(=O)c2ccc[nH]c2=O)c(C)n1C1CC1	-99*
COC(=O)c1ccc(CO/N=C2\CCCc3nonc32)cc1	-122*
O=C(Nc1ccc(F)cc1F)c1noc2c1CCC2	-169*
COCc1nc2oc3ccc(C)cc3c(=O)c2cc1C(=O)OC	-270*
Cc1ccccc1-n1c(SCC(=O)N/N=C/c2c(C)nn(-c3ccccc3)c2C)nc2ccccc2c1=O	58
O=C(Nc1ccccc1C(F)(F)F)c1ccc2nccnc2c1	-89*
CC(C)NC(=O)c1[nH]nc2c1CCc1ccccc1-2	-165*
CN=C1S/C(=C\c2ccc(N3CCOCC3)c(F)c2)C(=O)N1C	-76*
CCOc1ccc(OCc2cccc(C(=O)O)c2)cc1	84
CC(=O)Nc1ccc2nc(NC(=O)c3ccco3)sc2c1	-96*
CC(=O)c1ccc(OCc2cc(C(=O)NC(C)CCn3cccn3)no2)cc1 (configuration not stated)	-164*
O=c1c(-c2ccc(Cl)cc2)c[nH]n1-c1ccccc1	-145*
SMILES	aSyn 5UTR act
CCOC(=O)N1CCN(S(=O)(=O)c2ccc(C(=O)NNc3nc4c(C)cc(C)cc4s3)cc2)CC1	71
Brc1ccc(-c2csc(-c3c[nH]c4ccccc34)n2)cc1	-183*
Cc1cccnc1NC(=O)Nc1ccc(F)cc1	-144*
Cc1ccccc1Nc1c(-c2ccc(N3CCOCC3)cc2)nc2cnccn12	-67*
Cc1ccc(C(=O)NCCc2c[nH]c3ccccc23)c(C)c1	-104*
C=CCc1ccc(OCCn2cccc2C=O)c(OC)c1	-140*
CCSc1nnc(NC(=O)C2CCCCC2)s1	-98*
Cc1cc(N2CCOCC2)nc2ccc(Cl)cc12	-111*
Nc1nnc(/C=C/c2cccc([N+](=O)[O-])c2)s1	-64*
Oc1[nH]c2c(Cl)cc(Cl)cc2c1N=NC(=S)NCC1CCCO1 (configuration not stated)	79
Cc1c(C(=O)Nc2ccc3c(c2)CCC3)cccc1[N+](=O)[O-]	-204*
COc1ccc(C(=O)Nc2cccc(C(=O)N/N=C/c3ccc(OC)cc3OC)c2)cc1	83
c1ccc2nc(-c3ccc(-n4ccnc4)cc3)ccc2c1	-224*
Cc1ccc2nc(-c3ccc4c(c3)NC(=O)CO4)cn2c1	-80*
Cc1ccc(-c2nnc(NC(=O)c3ccc([N+](=O)[O-])o3)o2)c(C)c1	-64*
COc1ccccc1NC(=O)Nc1ccc(F)c(F)c1	-66*
Cc1ccc(-n2nnc(-c3ccnc4ccccc34)n2)cc1	-191*
Cc1ccccc1-c1nnc(SCc2ccccc2)o1	-191*
O=C1C(Cl)=C(NCc2cccnc2)C(=O)c2ccccc21	-141*
CC(NC(=O)c1ccc([N+](=O)[O-])o1)C12CC3CC(CC(C3)C1)C2 (configuration not stated)	-168*
CCCNC(=O)OCCC12CC3CC(CC(C3)C1)C2	-92*
Nc1c(C(=O)Nc2ccc3c(c2)OCCO3)nnn1Cc1cccc(Br)c1	-163*
COc1c(C(=O)NCCSC(C)(C)C)ccc2ccccc12	-62*
C/C(Cc1ccccc1)=N\NC(=O)c1ccccn1	-67*
COC(=O)c1ccc(N2OC3(C)C=CC2CC3)cc1 (configuration not stated)	-88*
SMILES	aSyn 5UTR act
Cc1ccc(-c2nc3ccccc3s2)cc1NC(=S)NC(=O)c1ccccc1	-116*
COc1cccc(NC(=O)COc2ccccc2C(N)=O)c1	-75*
O=C(CSc1ncccc1-c1nc2ccccc2[nH]1)Nc1ccc2c(c1)OCCO2	-71*
S=C(NCCc1ccccn1)NC1CC2CCC1C2 (configuration not stated)	-62*
c1ccc(/N=C2\N=C(Nc3ccccn3)c3ccccc32)nc1	57
O=C(CSc1nnc2ccccn12)N1CCc2ccccc2C1	-94*
CC(=O)Nc1ccc(SCC(=O)c2cc(C)n(C)c2C)cc1	-69*
Oc1ccc(Br)cc1-c1ccnn1-c1ccccc1	-114*
Cc1ccc2c(C)c(C(=O)Nc3cccnc3)oc2c1	-201*
Cc1ccccc1-c1nnc(SCc2ccc(F)cc2)o1	-126*
CSC1=NSC2=NC(=O)/C(=C\c3cccs3)C(=N)N12	-199*
CCc1nnc(NC(=O)CSc2nc3c(cc2C#N)CCCC3)s1	-91*
CN(C(=O)c1ccco1)c1nnc(-c2ccc(F)cc2)s1	-200*
CC(=O)N1CCN(c2nc3ccc(Br)cc3s2)CC1	-158*
COc1ccccc1C(=O)NNC(=O)c1cccc(Cl)c1	-66*
